# Assay results as given in the supplement of paper PMC9135407.
# Where “and” joins values, the source holds several entries; their conditions need not be identical. Equal values may be shown once. Where a name gives a salt, the structure may show the parent alone. The whole screen tested about 5,800 compounds, of which about 620 (11%) showed activity. Many of the other results were omitted from the sample, so actives are more common in it than they were. A number with no mark means an inactive call.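 The calls were made as follows: active = score above a cut-off or among the top three wells of a plate; in these data no inactive exceeds 0.85.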
# Test system: primary human hepatic stellate cells (donor 1)
# Test: scaled lipid accumulation score (0 = DMSO-like, 1 = nortriptyline-like); higher = stronger HSC inactivation (lipid re-accumulation), active = hit call of the paper
# Conditions: 48 h
# [1] = library stock concentration: 80 uM
# [2] = library stock concentration: 400 uM
# [3] = library stock concentration: 2 mM
# [4] = library stock concentration: 3.33 mM
# [5] = library stock concentration: 10 mM
# [6] = library stock concentration: 1 mM
structure (smiles),measurement,setting,value
O=C1NCCc2[nH]c(-c3ccncc3)cc21,scaled lipid accumulation score,[1],≤ -0.016
same,scaled lipid accumulation score,[2],0.1
same,scaled lipid accumulation score,[3],0.125
same,scaled lipid accumulation score,[4],≤ 0
same,scaled lipid accumulation score,[5],0.19
CCCCCCCCCCCCCC(=O)O [Myristic Acid],scaled lipid accumulation score,[6],≤ 0
c1cn2cc(-c3ccc4cn[nH]c4c3)nc(Nc3ccc(N4CCOCC4)cc3)c2n1 [Entospletinib] [listing 1 of 2 here],scaled lipid accumulation score,[3],1.2 (active)
same,scaled lipid accumulation score,[5],1.21 (active)
Cc1cc(N2CCOCC2)ccc1Nc1nc(NC2CCCCC2)c2[nH]cnc2n1,scaled lipid accumulation score,[4],0.091
same,scaled lipid accumulation score,[5],≤ 0
c1nc2c(NC3CCCCC3)nc(Nc3ccc(N4CCOCC4)cc3)nc2[nH]1 [Reversine],scaled lipid accumulation score,[4],≤ 0
c1cn2cc(-c3ccc4cn[nH]c4c3)nc(Nc3ccc(N4CCOCC4)cc3)c2n1 [Entospletinib] [listing 2 of 2 here],scaled lipid accumulation score,[1],≤ 0
same,scaled lipid accumulation score,[2],0.023
c1cn2cc(-c3ccc4cn[nH]c4c3)nc(Nc3ccc(N4CCOCC4)cc3)c2n1,scaled lipid accumulation score,[4],1.04 (active)
same,scaled lipid accumulation score,[5],0.944 (active)
Cn1c(=O)c(-c2c(Cl)cccc2Cl)cc2cnc(Nc3ccc(N4CCOCC4)cc3)nc21,scaled lipid accumulation score,[5],≤ 0
C[N+](C)(C)CCOP(=O)(O)OP(=O)([O-])OC[C@H]1O[C@@H](n2ccc(N)nc2=O)[C@H](O)[C@@H]1O [Cytidine 5'-diphosphocholine sodium salt hydrate],scaled lipid accumulation score,[5],≤ -0.07
C[N+](C)(C)CCOP(=O)(O)OP(=O)([O-])OC[C@H]1O[C@@H](n2ccc(N)nc2=O)[C@H](O)[C@@H]1O [Citicoline],scaled lipid accumulation score,[5],≤ -0.027
CO[C@H]1C=C[C@@]23c4cc5c(cc4CN(C[C@@H]2O)[C@H]3C1)OCO5 [Crinamine],scaled lipid accumulation score,[5],0.74
Cc1ccc(Nc2cc(-c3cccc(N4C(=O)c5ccccc5C4=O)c3)ncn2)cc1NS(C)(=O)=O,scaled lipid accumulation score,[1],0.083
same,scaled lipid accumulation score,[2],≤ -0.016
same,scaled lipid accumulation score,[3],≤ -0.016
same,scaled lipid accumulation score,[5],0.08
CCCCCC(O)/C=C/C1C(O)CC(O)C1CCCCC(CC(=O)O)OC (stereo not drawn) [3-methoxy Prostaglandin F1.alpha.],scaled lipid accumulation score,[6],≤ 0
CCCCCCCCCCCCCCC(=O)N[C@H]1CCOC1=O [N-pentadecanoyl-L-Homoserine lactone],scaled lipid accumulation score,[6],≤ 0
c1ccc2c(c1)CCC[C@H]2Nc1nc2ccccc2[nH]1 [NS8593 hydrochloride],scaled lipid accumulation score,[5],0.362
CCCCNC(=O)NS(=O)(=O)c1ccc(CO)cc1 [4-hydroxy Tolbutamide],scaled lipid accumulation score,[6],0.012
COc1ccc(NS(=O)(=O)c2sc3ccc(Cl)cc3c2C)cc1N1CCNCC1 [listing 1 of 2 here],scaled lipid accumulation score,[5],1.31 (active)
COc1ccc(NS(=O)(=O)c2sc3ccc(Cl)cc3c2C)cc1N1CCNCC1 [listing 2 of 2 here],scaled lipid accumulation score,[4],0.383
COc1ccc(NS(=O)(=O)c2ccc(I)cc2)cc1N1CCN(C)CC1,scaled lipid accumulation score,[5],0.604
CCCCCCCCCCCCCCCCCCCCCC(=O)NCCO [Docosanoyl Ethanolamide],scaled lipid accumulation score,[6],≤ 0
COc1ccc2c(c1)CCC1C2CCC2(C)C(NCCCCCCN3C(=O)C=CC3=O)CCC12 (stereo not given),scaled lipid accumulation score,[6],≤ 0
same,scaled lipid accumulation score,[5],0.397
C[C@]12CC[C@@H]3c4ccc(OC(=O)c5ccccc5)cc4CC[C@H]3[C@@H]1CC[C@@H]2O [Estradiol benzoate],scaled lipid accumulation score,library stock concentration: 5.3 mM,≤ 0
C[C@]12CC[C@@H]3c4ccc(OC(=O)c5ccccc5)cc4CC[C@H]3[C@@H]1CC[C@@H]2O [Estradiol Benzoate],scaled lipid accumulation score,[4],≤ 0
same,scaled lipid accumulation score,[5],0.155
COc1ccc2c(c1)CCC1C2CC[C@@]2(C)C1CC[C@@H]2NCCCCCCN1C(=O)CCC1=O (stereo not given in full),scaled lipid accumulation score,[5],0.875 (active)
CN1c2cc(O)c(N=NC(N)=O)cc2CC1S(=O)(=O)O (stereo not given) [Carbazochrome sodium sulfonate (AC-17)],scaled lipid accumulation score,[4],≤ 0
same,scaled lipid accumulation score,[5],≤ 0
c1ccc(CNc2nc(NCc3ccccc3)c3ccccc3n2)cc1,scaled lipid accumulation score,[4],0.706
same,scaled lipid accumulation score,[5],0.074
CC(=O)NCCCCCC(=O)O [Acexamic acid],scaled lipid accumulation score,[5],0.236
CC(C)CCOc1ccc(NC(=S)Nc2ccc(OCCC(C)C)cc2)cc1 [Thiocarlide],scaled lipid accumulation score,[6],≤ 0
CN1C(=O)CC[C@H]1c1cccnc1 [(-)-Cotinine],scaled lipid accumulation score,[5],≤ 0 and 0.057
CN1C(=O)CC[C@H]1c1cccnc1 [Cotinine (-)],scaled lipid accumulation score,,≤ 0
CN1C(=O)CC[C@H]1c1cccnc1 [Cotinine],scaled lipid accumulation score,[5],≤ 0
same,scaled lipid accumulation score,library stock concentration: 11.3 mM,≤ -0.001
O=c1ccc2ccccc2o1 [Coumarin],scaled lipid accumulation score,[4],≤ 0
same,scaled lipid accumulation score,[5],≤ 0 and 0.012
O=c1ccc2cc(O)c(O)cc2o1 [Esculetin],scaled lipid accumulation score,,≤ 0
same,scaled lipid accumulation score,[5],≤ 0
"O=Nc1ccc2oc(=O)ccc2c1 [6-Nitroso-1,2-benzopyrone]",scaled lipid accumulation score,[5],0.9 (active)
CC(C)n1c(/C=C/C(O)CC(O)CC(=O)O)c(-c2ccc(F)cc2)c2ccccc21 (stereo not given) [fluvastatin],scaled lipid accumulation score,[5],0.549
CC(C)n1c(/C=C/C(O)CC(O)CC(=O)O)c(-c2ccc(F)cc2)c2ccccc21 (stereo not given) [Fluvastatin sodium salt],scaled lipid accumulation score,,0.403
CC(C)n1c(/C=C/C(O)CC(O)CC(=O)O)c(-c2ccc(F)cc2)c2ccccc21 (stereo not given) [Fluvastatin Sodium],scaled lipid accumulation score,[4],0.188
same,scaled lipid accumulation score,[5],0.219
COc1cc(C)c(Cc2cnc(N)nc2N)cc1OC,scaled lipid accumulation score,[5],≤ 0
CCN(CC)CCCC(C)Nc1ccnc2cc(Cl)ccc12 (stereo not given) [Chloroquine diphosphate],scaled lipid accumulation score,,0.679
same,scaled lipid accumulation score,[5],≤ 0 and 0.428
O=C(OCC(O)CO)c1ccccc1Nc1ccnc2cc(Cl)ccc12 (stereo not given) [Glafenine],scaled lipid accumulation score,[5],≤ 0
CCN(CC)CCCC(C)Nc1ccnc2cc(Cl)ccc12 (stereo not given) [Chloroquine phosphate],scaled lipid accumulation score,library stock concentration: 6.3 mM,0.285
O=C(OCC(O)CO)c1ccccc1Nc1ccnc2cc(Cl)ccc12 (stereo not given) [Glafenine hydrochloride],scaled lipid accumulation score,,≤ 0
Clc1ccc2c(N3CCN(CCCN4CCN(c5ccnc6cc(Cl)ccc56)CC4)CC3)ccnc2c1 [Piperaquine tetraphosphate tetrahydrate],scaled lipid accumulation score,[5],0.316
CCN(CCO)CCCC(C)Nc1ccnc2cc(Cl)ccc12 (stereo not given) [Hydroxychloroquine sulfate],scaled lipid accumulation score,[5],0.161
CCN(CC)Cc1cc(Nc2ccnc3cc(Cl)ccc23)ccc1O.Cl.Cl.O.O [Amodiaquin dihydrochloride dihydrate],scaled lipid accumulation score,,1.22 (active)
